PubChem BioAssay AID652176 (Sanford-Burnham Center for Chemical Genomics, 2013)
Out of some 2,400 compounds screened, about 25 (1%) were called active.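 How the source made its calls: active means replicate-average signal at least 3 plate SD below neutral wells, shown as high inhibition, flagging enzyme-inhibiting false positives; inactive means the rest.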 These entries were drawn from the full list.

These compounds were tested on Beta-galactosidase (Escherichia coli), counter-screen for EBI2 antagonists (assay: inhibitors of purified bacterial beta-gal – biochemical, luminescence, single concentration, counter-screen for EBI2 antagonist project, confirmation (AID 652176;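 further: 0% = DMSO wells with enzyme and 100% = wells lacking enzyme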)). Conditions: luminescent Galacton Star, 15 min, at 5 µM, stronger effect = higher value.

Question: How did the inhibition turn out when COc1ccc(OCC(=O)N2CCN(C(=O)COc3ccccc3)CC2)cc1 was run?
Answer: -7.53% (inactive)

Question: How did the inhibition turn out when Cc1nc2ccc(C(=O)N3CCN(c4ccccc4)CC3)cc2s1 was run?
Answer: -10.1% (inactive)

Question: COc1ccc(-c2cn(-c3ccc(OC)cc3)c(=S)[nH]2)cc1 was tested. Which inhibition did it give?
Answer: 3.97% (inactive)

Question: With Cc1ccc2oc(=O)c3cnn(CC(=O)N(Cc4ccco4)C4CCCCC4)c3c2c1 as the compound, how does the inhibition read?
Answer: -17.5% (inactive)

Question: With CCOc1ccc(CCN2C(=S)N([C@@H](CC(C)C)CN3CCC[C@@H]3CN3C(=S)NC[C@@H]3Cc3ccc(O)cc3)C[C@@H]2Cc2ccc(O)cc2)cc1 as the compound, how does the inhibition read?
Answer: -18.9% (inactive)

Question: For O=C(CC(c1ccccc1)c1ccccc1)NCC(O)c1ccc([N+](=O)[O-])cc1 (configuration not stated), which inhibition is on record?
Answer: -11% (inactive)

Question: How did the inhibition turn out when FC(F)(F)Oc1ccccc1C(c1nnnn1C1CCCCC1)N1CCN(C/C=C/c2ccccc2)CC1 (configuration not stated) was run?
Answer: 3.49% (inactive)

Question: How did the inhibition turn out when O=C(CCNS(=O)(=O)c1ccccc1)NCCSc1ccc(Br)cc1 was run?
Answer: -8.38% (inactive)

Question: Cc1ccc(O/C=C2\OC(=O)c3ccccc32)cc1 was tested. Which inhibition did it give?
Answer: -6.52% (inactive)

Question: Which inhibition does the source give for COc1ccc([C@H]2CC(=O)C=C(c3ccc(C)cc3)C2)cc1 here?
Answer: 5.89% (inactive)

Question: Cc1cccc(-n2c(O)c(C=Nc3ccccc3N)c(=O)[nH]c2=O)c1 was tested. Which inhibition did it give?
Answer: 1.72% (inactive)

Question: COc1ccc(N(CC(=O)Nc2cc(OC)ccc2OC)S(=O)(=O)c2c(C)noc2C)cc1 was tested. Which inhibition did it give?
Answer: 6.51% (inactive)

Question: For O=C(C(c1ccccc1)c1ccccc1)N1CCN(CC(O)COc2ccccc2)CC1 (configuration not stated), which inhibition is on record?
Answer: -10% (inactive)

Question: How did the inhibition turn out when CC1CCc2sc3nc(N4CCN(CCO)CC4)n4ncnc4c3c2C1 (configuration not stated) was run?
Answer: -1.4% (inactive)

Question: With COc1ccc2cc(C3=CC(=O)C[C@H](c4ccc5c(c4)OCO5)C3)ccc2c1 as the compound, how does the inhibition read?
Answer: -16.2% (inactive)

Question: For CCOc1ccc(CN(Cc2ccco2)S(=O)(=O)c2ccc(-n3cnnn3)c(OC)c2)cc1, which inhibition is on record?
Answer: 4.57% (inactive)

Question: Which inhibition does the source give for COc1ccc(-c2cc(NC=O)c3ncc(-c4cccc(C(=O)N(C)C)c4)n3c2)c(OC)c1 here?
Answer: -10.8% (inactive)

Question: With Cc1ccc(S(=O)(=O)NCCNC(C)c2ccc(Br)cc2)cc1 (configuration not stated) as the compound, how does the inhibition read?
Answer: 4.8% (inactive)

Question: Which inhibition does the source give for CCC(c1nnc(SCC(=O)NNC(=O)c2ccccc2)n1Cc1ccccc1)N(C)C (configuration not stated) here?
Answer: -17.6% (inactive)

Question: Cc1cc(OCCOc2cccc3cccnc23)c(C)cc1Cl was tested. Which inhibition did it give?
Answer: 4.27% (inactive)

Question: With COc1ccc(-n2c(Cc3cccn3C)nnc2SCC(=O)Nc2cc(C)cc(C)c2)cc1 as the compound, how does the inhibition read?
Answer: 5.9% (inactive)

Question: Which inhibition does the source give for CC(=O)/C(=N\Nc1ccc(Cl)cc1Cl)Sc1cccc2cccnc12 here?
Answer: -5.07% (inactive)

Question: CCOC(=O)N1CCN(C(=O)COc2ccc(Br)cc2)CC1 was tested. Which inhibition did it give?
Answer: 2.79% (inactive)

Question: COc1ccc(C(c2nnnn2C2CCCC2)N2CCN(C/C=C/c3ccccc3)CC2)cc1 (configuration not stated) was tested. Which inhibition did it give?
Answer: -12.2% (inactive)

Question: How did the inhibition turn out when Cc1cccc(N=C2NC(=O)/C(=C/c3cn(C)c4ccccc34)S2)c1 was run?
Answer: 8.09% (inactive)

Question: How did the inhibition turn out when O=C(COc1ccc2ccccc2c1)N1CCN(C(=O)c2cccs2)CC1 was run?
Answer: 6.4% (inactive)

Question: Which inhibition does the source give for COc1cc(/C=C(\C#N)C(=O)Nc2ccc3ccccc3c2)c([N+](=O)[O-])cc1OC here?
Answer: -8.92% (inactive)

Question: With O=C(CSc1ccccc1)Nc1cc(Cl)ccc1Oc1ccccc1 as the compound, how does the inhibition read?
Answer: -9.14% (inactive)

Question: Which inhibition does the source give for CN1CCc2ccccc2C1Cc1ccccc1NC(=O)c1sc2ccccc2c1Cl (configuration not stated) here?
Answer: -9.49% (inactive)

Question: For O=C(CCc1ccccc1)NNC(=O)COc1ccc(Cl)cc1, which inhibition is on record?
Answer: 4.21% (inactive)

Question: How did the inhibition turn out when CCOC(=O)C1CCN(C(=O)COc2cc(C)c(Br)c(C)c2)CC1 was run?
Answer: 2.96% (inactive)

Question: Which inhibition does the source give for O=C(/C=C/c1cccc([N+](=O)[O-])c1)N1CCN(Cc2ccccc2)CC1 here?
Answer: -5.48% (inactive)

Question: Which inhibition does the source give for COc1ccc(/C=N/N=C/c2c[nH]c(=O)c(C#N)c2Nc2ccccc2)cc1 here?
Answer: -8.65% (inactive)

Question: Which inhibition does the source give for Cc1ccc2oc(=O)c3cnn(CC(=O)N4CCCCCC4)c3c2c1 here?
Answer: 6.6% (inactive)

Question: Which inhibition does the source give for COc1ccccc1N1CCN(C(=O)c2cc(=O)c3cc(C)ccc3o2)CC1 here?
Answer: 2.71% (inactive)

Question: Which inhibition does the source give for CC(C)N(Cc1ccccc1)C(=S)Nc1ccc(OC(F)F)cc1 here?
Answer: 7.71% (inactive)

Question: For COc1cccc(NC(=O)Cn2c3ccc(F)cc3c3nc4n(c(=O)c32)CCS4)c1, which inhibition is on record?
Answer: 1.47% (inactive)

Question: CCOc1ccc(C(C)=O)cc1COC(=O)c1cnc(Cl)c(Cl)c1 was tested. Which inhibition did it give?
Answer: -6.96% (inactive)

Question: For O=C(/C=C/c1cccc(C(F)(F)F)c1)N1CCN(c2ccccn2)CC1, which inhibition is on record?
Answer: -8.93% (inactive)

Question: Which inhibition does the source give for CCC1Nc2ncnc(N3CCN(c4ccccc4)CC3)c2N(Cc2ccc(Cl)cc2)C1=O (configuration not stated) here?
Answer: 69% (active)

Question: For Cc1ccc(N2CC(C(=O)Nc3ccc(S(=O)(=O)N4CCCC4)cc3)CC2=O)cc1C (configuration not stated), which inhibition is on record?
Answer: 2.23% (inactive)

Question: With CC(C)Cn1c(N2CCN(C(=O)/C=C/c3ccccc3)CC2)nc2ccccc21 as the compound, how does the inhibition read?
Answer: -6.12% (inactive)

Question: CCOC(=O)N1CCN(C(=O)CSc2ccc(Cl)cc2)CC1 was tested. Which inhibition did it give?
Answer: 5.7% (inactive)

Question: How did the inhibition turn out when COc1ccccc1CCNC(=O)C1CCN(C(=O)/C=C/c2ccccc2)CC1 was run?
Answer: 6.37% (inactive)

Question: CCCCC(=O)N(C)c1c(CC)nc2c(OCc3ccc(Cl)cc3Cl)cccn12 was tested. Which inhibition did it give?
Answer: -8.17% (inactive)

Question: CN(Cc1ccc(F)cc1)C(=O)COc1ccc2ccccc2c1 was tested. Which inhibition did it give?
Answer: 3.08% (inactive)

Question: Which inhibition does the source give for O=C(c1cc2cc(F)ccc2[nH]1)N1CCN(c2ccc(F)cc2)CC1 here?
Answer: 1.06% (inactive)

Question: Which inhibition does the source give for COc1cccc(NC(=O)Cn2c3ccccc3c3nc4n(c(=O)c32)CCS4)c1 here?
Answer: -5.55% (inactive)

Question: Cc1cccc(NC(=O)CN2CCN(C(=O)C3CCN(C(=O)/C=C/c4ccccc4)CC3)CC2)c1C was tested. Which inhibition did it give?
Answer: -13.5% (inactive)

Question: O=C(COc1ccc(Cl)cc1)N1CCN(S(=O)(=O)c2ccc(Cl)cc2)CC1 was tested. Which inhibition did it give?
Answer: 6% (inactive)

Question: With N#Cc1ccc(C(c2nnnn2CCc2ccccc2)N2CCCCCC2)cc1 (configuration not stated) as the compound, how does the inhibition read?
Answer: 7.67% (inactive)

Question: COc1ccc(OCC(=O)N2CCN(C(=O)c3cccs3)CC2)cc1 was tested. Which inhibition did it give?
Answer: 8.51% (inactive)

Question: For COc1ccc(OC)c(C(=O)c2coc3ccc(O)c(CN4CCOCC4)c23)c1, which inhibition is on record?
Answer: 3.81% (inactive)

Question: O=C(Nc1ccc(S(=O)(=O)N2CCCCC2)cc1)C1CC(=O)N(c2ccc(F)cc2)C1 (configuration not stated) was tested. Which inhibition did it give?
Answer: 10.2% (inactive)

Question: Which inhibition does the source give for COc1ccc(/C=C/C(=O)c2ccc(OC)cc2O)cc1 here?
Answer: -7.89% (inactive)

Question: How did the inhibition turn out when COc1ccc(C(=O)/C=C/c2ccc(OC3CSC3)cc2)cc1 was run?
Answer: 4.77% (inactive)

Question: Which inhibition does the source give for Cc1ccc(-c2nn(-c3ccccc3)cc2/C=C/C(=O)Nc2cccc(S(N)(=O)=O)c2)cc1 here?
Answer: 7.52% (inactive)

Question: How did the inhibition turn out when O=C(COc1ccc(Cl)cc1)N1CCN(c2cccc(C(F)(F)F)c2)CC1 was run?
Answer: 4.01% (inactive)

Question: How did the inhibition turn out when COc1ccccc1N1CCN(C(=O)c2cc(-c3ccc(Br)cc3)on2)CC1 was run?
Answer: 9.03% (inactive)

Question: How did the inhibition turn out when O=C(NCc1ccc(Cl)cc1)C1CCN(S(=O)(=O)c2cccs2)CC1 was run?
Answer: 1.5% (inactive)

Question: How did the inhibition turn out when Cc1cccc(N2CCN(C(=O)c3cc4c(=O)[nH]c5ccccc5c4n3C)CC2)c1C was run?
Answer: 5.01% (inactive)

Question: O=C(NNC(=O)c1ccc2ccccc2c1)c1ccc(Cl)cc1 was tested. Which inhibition did it give?
Answer: 7.62% (inactive)

Question: O=C(NCCNc1ccc([N+](=O)[O-])cc1)c1cccc2c(Br)cccc12 was tested. Which inhibition did it give?
Answer: 3.17% (inactive)

Question: Which inhibition does the source give for CCCC1CCC(=NNC(=S)NCCc2ccccc2)CC1 (configuration not stated) here?
Answer: -11.9% (inactive)

Question: How did the inhibition turn out when CCOC(=O)N1CCN(C(=O)COc2ccc(Cl)cc2C)CC1 was run?
Answer: 11% (inactive)

Question: With O=C(c1cc2ccccc2o1)N1CCN(S(=O)(=O)c2ccc(Cl)s2)CC1 as the compound, how does the inhibition read?
Answer: 3.41% (inactive)

Question: Which inhibition does the source give for Cc1cc(Cl)c2oc(C(=O)N3CCC(O)(c4ccccc4)CC3)c(C)c2c1 here?
Answer: -14% (inactive)

Question: With Cc1cc(C)c2c(=O)n3c(nc2c1)C(CC(C)C)NC(=O)c1cc2ccccc2cc1-3 (configuration not stated) as the compound, how does the inhibition read?
Answer: 7.36% (inactive)

Question: Which inhibition does the source give for Cc1cc(C)cc(Oc2nc3c(C)cccn3c(=O)c2/C=C(\C#N)C(=O)NC2CCS(=O)(=O)C2)c1 (configuration not stated) here?
Answer: -6.32% (inactive)

Question: Which inhibition does the source give for CC(C)Cc1ccc(-c2cc3nc(NCc4cccc(Cl)c4)ccn3n2)cc1 here?
Answer: -21.1% (inactive)

Question: N#CC(=C1CCCC1)c1nc(-c2ccc(Cl)cc2)cs1 was tested. Which inhibition did it give?
Answer: -15.6% (inactive)

Question: For CC1(Cc2ccccc2C#N)C(=O)Nc2ccc(-c3ccc4[nH]ccc4c3)cc21 (configuration not stated), which inhibition is on record?
Answer: -12.8% (inactive)

Question: How did the inhibition turn out when CCCCN=C1C([N+](=O)[O-])=CC=C2C1=NC1(CCCCC1)N2O was run?
Answer: -14.2% (inactive)

Question: Cc1ccc(OCCNC(=O)CCNS(=O)(=O)c2ccc(Br)cc2)cc1 was tested. Which inhibition did it give?
Answer: -13% (inactive)

Question: How did the inhibition turn out when Cc1cccc(C)c1-n1nnnc1C(CCc1ccccc1)N1CCN(C/C=C/c2ccccc2)CC1 (configuration not stated) was run?
Answer: -14.6% (inactive)

Question: Which inhibition does the source give for CCC(C)(C)NC(=O)c1cc([N+](=O)[O-])ccc1N1CCCCC1 here?
Answer: -7.53% (inactive)

Question: For O=C(NCCCc1ccccc1)C1CCC(=O)N(CCc2ccc(Cl)cc2)C1 (configuration not stated), which inhibition is on record?
Answer: 1.78% (inactive)

Question: With Cc1ccc(S(=O)(=O)N2CCN(CC(=O)N/N=C/c3ccc(Br)s3)CC2)cc1 as the compound, how does the inhibition read?
Answer: 3.3% (inactive)

Question: How did the inhibition turn out when COc1ccc(-c2nc(N)ncc2-c2ccc(Cl)cc2)c(O)c1 was run?
Answer: 5.17% (inactive)

Question: Which inhibition does the source give for Cc1ccc(OCC(=O)N2CCN(C(=O)c3cccnc3)CC2)cc1 here?
Answer: -9.4% (inactive)

Question: With Cc1cccc(OCC(O)CN2CCN(S(=O)(=O)c3ccc(C)cc3C)CC2)c1 (configuration not stated) as the compound, how does the inhibition read?
Answer: -7.67% (inactive)

Question: Which inhibition does the source give for O=C(/C=C/c1ccc(Cl)cc1)N1CCN(c2ccccc2[N+](=O)[O-])CC1 here?
Answer: 3.83% (inactive)

Question: COc1ccc([C@H]2CC(=O)C=C(/C=C/c3ccc(Cl)cc3)C2)cc1 was tested. Which inhibition did it give?
Answer: -9.12% (inactive)

Question: How did the inhibition turn out when COc1ccc(-c2cc(C3CCN(c4ncccc4[N+](=O)[O-])CC3)[nH]n2)cc1 was run?
Answer: 12% (inactive)

Question: Which inhibition does the source give for Fc1ccccc1/C=N/Nc1cc(N2CCCCC2)ncn1 here?
Answer: -5.12% (inactive)

Question: O=C(c1ccc(-n2cnnn2)cc1)N1CCN(C(c2ccccc2)c2ccccc2)CC1 was tested. Which inhibition did it give?
Answer: 5.89% (inactive)

Question: With O=c1[nH]c(CN2CCN(S(=O)(=O)c3ccc4c(c3)OCCO4)CC2)nc2sc3c(c12)CCCC3 as the compound, how does the inhibition read?
Answer: 5.78% (inactive)
